{
  "source": "ChEMBL document CHEMBL3988442",
  "about": "“University of Dundee, Small-Polar-MMV Screening Library” (2021)",
  "data": [
    {"tested_on": "Trypanosoma cruzi", "test": "Trypanosoma cruzi phosphomannomutase and mannose-1-phosphate guanylyltransferase assay", "type": "functional", "parameters": "scale not given: direction of the effect not stated beside the values", "conditions": "10 µM", "units": {"Percent Effect": "%"}, "values": [
      {"smiles": "CCCNCC1(O)CCCN(Cc2cccc(C)c2)C1=O", "note": "(stereo not given)", "Percent Effect": 1.57},
      {"smiles": "COCCC1(CO)CCCN(Cc2ccc(F)c(C)c2)C1", "note": "(stereo not given)", "Percent Effect": -0.88},
      {"smiles": "Cn1cc(C(=O)N[C@@H]2CN(Cc3cccs3)[C@@H]3CCCO[C@@H]32)cn1", "Percent Effect": 0.579},
      {"smiles": "Cn1ccnc1-c1cccc(NC(=O)NCCCO)c1", "Percent Effect": 0.875},
      {"smiles": "CC(C)(C)NC(=O)CNC(=O)CCc1ccccc1Br", "Percent Effect": 4.37},
      {"smiles": "c1ccc(CN2CCCC(c3nccnc3-n3ccnc3)C2)cc1", "note": "(stereo not given)", "Percent Effect": 0.591},
      {"smiles": "COc1ccc2nnc(CCCC(=O)NCCC3=CCCCC3)n2n1", "Percent Effect": 4.71},
      {"smiles": "Cc1cnn(CC2CN(Cc3nc(N)c4ccccc4n3)CCO2)c1", "note": "(stereo not given)", "Percent Effect": -5.78},
      {"smiles": "O=C(c1ccccn1)N1CCc2nc(-c3cnccn3)nc(O)c2C1", "Percent Effect": -3.36},
      {"smiles": "NCC(c1ccccc1)N1CCc2sccc2C1", "note": "(stereo not given)", "Percent Effect": -3.41},
      {"smiles": "Cc1cc(C(=O)N2Cc3ccccc3OC3(CCOCC3)C2)nc(N)n1", "Percent Effect": 0},
      {"smiles": "CC1=Nc2c(c(=O)[nH]n2C(C)C)C(c2ccccc2)S1", "note": "(stereo not given)", "Percent Effect": -0.786},
      {"smiles": "FC(F)(F)c1cc(N2CCc3ncnc(NC4CC4)c3CC2)ncn1", "Percent Effect": -3.86},
      {"smiles": "O=C(Nc1ccc(F)cc1F)Nc1c[nH]c(=O)[nH]c1=O", "Percent Effect": -5.03},
      {"smiles": "Cn1c(Cn2cccn2)nnc1C1CCN(Cc2cccnc2N)CC1", "Percent Effect": -3.4},
      {"smiles": "Cc1ccc(C2CSCCN2C(=O)C2=CCCC2)o1", "note": "(stereo not given)", "Percent Effect": 0.684},
      {"smiles": "COC(=O)c1cccc(C(=O)N2CCN(c3cccc(C)c3C)CC2)n1", "Percent Effect": 2.66},
      {"smiles": "NS(=O)(=O)N1CCc2ccc(NC(=O)Cc3ccc(F)cc3)cc21", "Percent Effect": 4.31},
      {"smiles": "COc1ccccc1C1CNC(=O)c2nc(-c3cnn(C)c3)[nH]c2C1", "note": "(stereo not given)", "Percent Effect": 3.48},
      {"smiles": "O=C1NCCN1C1CCN(Cc2nc(-c3ccoc3)no2)CC1", "Percent Effect": 3.56},
      {"smiles": "Cc1ccc(N2CC3(COCCN(Cc4nccs4)C3)OCC2=O)s1", "note": "(stereo not given)", "Percent Effect": -7.59},
      {"smiles": "CCOCCCn1c(NC(=O)c2cnn(C)c2)nc2ccccc21", "Percent Effect": -1.69},
      {"smiles": "CCn1nnc2cc(C(=O)N3CCCC3Cn3cc(C)cn3)ccc21", "note": "(stereo not given)", "Percent Effect": 3.31},
      {"smiles": "CN(C)CC1CSCCCN1C(=O)c1ccc(C(C)(C)C)cc1", "note": "(stereo not given)", "Percent Effect": -5.23},
      {"smiles": "CS(=O)(=O)CC(=O)N1C[C@H]2CCC[C@@]2(COCc2ccccn2)C1", "Percent Effect": -0.88},
      {"smiles": "COc1ccccc1CN(C)C(=O)c1cc(CN2CCC(O)CC2)on1", "Percent Effect": 3.53},
      {"smiles": "COCC(O)CNC(=O)c1coc(COc2ccc3sc(C)nc3c2)n1", "note": "(stereo not given)", "Percent Effect": -7.25},
      {"smiles": "CCc1n[nH]c(C2CN(Cc3nccn3CC)CCO2)n1", "note": "(stereo not given)", "Percent Effect": 2.45},
      {"smiles": "COc1ccc(-n2ccc(C(=O)N3CCN(C)CC3C)n2)cc1", "note": "(stereo not given)", "Percent Effect": 0.374},
      {"smiles": "c1ccc(-c2noc(CNC3CCc4ncnn4C3)n2)nc1", "note": "(stereo not given)", "Percent Effect": -4.74},
      {"smiles": "Cc1cc(=O)n2ncnc2n1CC(O)c1cc(F)ccc1F", "note": "(stereo not given)", "Percent Effect": 5.55},
      {"smiles": "CSc1ccc(C(CNC(=O)C2CC2)N2CCc3sccc3C2)cc1", "note": "(stereo not given)", "Percent Effect": 0.876},
      {"smiles": "CS(=O)(=O)NC[C@H]1OC[C@@H]2CCN(Cc3ccc(F)cc3)C[C@@H]21", "Percent Effect": -1.74},
      {"smiles": "COc1ccc(CNC(=O)CNc2cc3c(cc2Cl)OCCCO3)cc1", "Percent Effect": -2.25},
      {"smiles": "CCOCCOc1ccccc1C(=O)N1CCCC(c2ncc[nH]2)C1", "note": "(stereo not given)", "Percent Effect": 0.979},
      {"smiles": "CC(O)CN1CCN(C(=O)c2cc3ccccc3c(=O)[nH]2)CC1", "note": "(stereo not given)", "Percent Effect": -3.41},
      {"smiles": "CCN1CCC(NC(=O)CN2CCCC2Cn2nc(C)cc2C)CC1", "note": "(stereo not given)", "Percent Effect": -3.3},
      {"smiles": "CCc1ccc(OCC(O)CN2CCN(S(C)(=O)=O)CC2)cc1", "note": "(stereo not given)", "Percent Effect": -6.56},
      {"smiles": "O=C1CCCN1CC1CN(C(=O)CC2CCCC2)Cc2nccn2C1", "note": "(stereo not given)", "Percent Effect": -1.08},
      {"smiles": "Cc1nc(C2CCN(C(=O)c3cccnc3)CC2)c2sccn12", "Percent Effect": 3.36}
    ]}
  ]
}
